# Rows were chosen to be rich in hits. Some 1.4% of all compounds tested hit in one or more screens of this group.
# VACV mCherry inh = vaccinia inhibition (mCherry reporter). actives 0.63% (n = 310,000). Vaccinia virus mCherry reporter infection, fluorescence. AID 720579. Potency, µM (series often up to 36.5 µM), for inactives: at the highest dose activity change, negative = inhibition, usual class: inhibitors; calls by dose curve; tested in A549 cells; further: potency means the concentration at half of the fitted maximal effect; on the % scale 0 is the no-effect control and ±100 the full control effect; nearly all actives have a fitted effect of over 35% in size
# VACV Venus inh = vaccinia inhibition (Venus reporter) | Vaccinia virus Venus reporter expression, fluorescence | Potency, µM (series often up to 36.5 µM), inactives show at the highest dose activity change, negative = inhibition, hits mostly inhibitors | actives 0.46% (n = 330,000) | AID 720580; calls by dose curve; tested in A549 cells; further: potency means the concentration at half of the fitted maximal effect; on the % scale 0 is the no-effect control and ±100 the full control effect; nearly all actives have a fitted effect of over 30% in size
# AmpC inh detg = AmpC beta-lactamase inhibition with detergent present | AmpC hydrolysis of nitrocefin, absorbance 480 nm, 0.01% Triton | Potency, µM (highest dose often 114 µM), inactives show at the highest dose activity change, negative = inhibition, hits mostly inhibitors | actives 0.041% (n = 370,000) | AID 485294;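 further: potency means the concentration at half of the fitted maximal effect; 0% = no-compound wells and -100% = no-enzyme wells; nearly all actives have a fitted effect of over 25% in size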
# Target sequence (P00811 whole entry, looked up): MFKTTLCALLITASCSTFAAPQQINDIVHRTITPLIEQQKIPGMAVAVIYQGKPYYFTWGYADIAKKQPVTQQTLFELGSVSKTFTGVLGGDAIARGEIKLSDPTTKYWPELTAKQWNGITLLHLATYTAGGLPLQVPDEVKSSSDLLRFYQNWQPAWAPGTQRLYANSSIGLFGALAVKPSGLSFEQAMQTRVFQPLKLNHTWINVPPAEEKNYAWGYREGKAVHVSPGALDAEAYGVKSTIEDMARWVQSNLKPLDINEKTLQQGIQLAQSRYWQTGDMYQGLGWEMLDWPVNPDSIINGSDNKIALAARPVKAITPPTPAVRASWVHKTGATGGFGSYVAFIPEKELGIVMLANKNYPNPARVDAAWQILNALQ
#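 20 mM phosphate pH 7.0 + 0.01% (detergent screen) or 0.0001% Triton X-100; 5.3 nM AmpC reagent; cpd preinc 15 min RT; nitrocefin (800 uM stock) to start; A480 q20 s × 4 min; Activity was normalised to no-enzyme and no-compound control wells.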
# AMA1-RON2 inh = AMA1-RON2 (P. falciparum) interaction inhibition | AlphaScreen AMA1-biotinylated RON2 peptide binding | Potency, µM (doses to about 58.2 µM), inactives show at the top dose activity change, negative = inhibition, hits mostly inhibitors | actives 0.2% (n = 360,000);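 further: potency means the concentration at half of the fitted maximal effect; 0% = vehicle wells and -100% = peptide control; nearly all actives have a fitted effect of over 45% in size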
#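 AMA1 (3D7) with his tag at 25 nM final met compounds first, then biotinylated RON2 peptide at 25 nM; detection used donor plus acceptor beads, 10 µg/mL apiece, read by AlphaScreen after 30 min at room temperature.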
# AmpC inh no detg = AmpC beta-lactamase inhibition without detergent; AmpC nitrocefin hydrolysis, absorbance 480 nm, 0.0001% Triton; actives 0.52% (n = 330,000); Potency, µM (doses to about 57.1 µM), for inactives: at the top dose activity change, negative = inhibition, usual class: inhibitors; P00811;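 further: potency means the concentration at half of the fitted maximal effect; plate controls were no compound for no effect and no enzyme for full effect; nearly all actives have a fitted effect of over 20% in size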
#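 20 mM phosphate pH 7.0 + 0.01% (detergent screen) or 0.0001% Triton X-100; 5.3 nM AmpC reagent; cpd preinc 15 min RT; nitrocefin (800 uM stock) to start; A480 q20 s × 4 min; Activity was normalised to no-enzyme and no-compound control wells.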
# SARS PLpro yeast-1 = inhibitors of SARS-CoV papain-like protease in yeast. Potency, µM (highest dose often 32.9 µM), for inactives: at the highest dose activity, positive = growth rescue, usual class: activators. actives 0.19% (n = 330,000). S. cerevisiae expressing SARS-CoV PLpro, growth rescue; calls by dose curve; further: potency means the concentration at half of the fitted maximal effect; 0% is about no effect; nearly all actives have a fitted effect of over 55% in size
# SARS PLpro yeast-2 = Inhibits SARS-CoV PLP in yeast, hit validation | shares compounds with SARS PLpro yeast-1 | yeast expressing SARS-CoV PLpro, growth phenotype rescue | calls only | actives 19% (n = 1,000) | AID 652038; call rule not given here
# Starred values were filed as active, the others as inactive; i = inactive; ? = inconclusive; · = no result given; + = active, no number; [ ] = dose if it differs, or a comment. Unless noted, the call rests on the fitted dose curve; in most records, active means well fitted curve in the direction sought with a large enough effect; inconclusive means small, poorly fitted or top-dose-only effect, or another doubt; inactive means no such curve, though single readings can be large; an effect the other way counts as inactive or inconclusive.
SMILES,VACV mCherry inh,VACV Venus inh,AmpC inh detg,AMA1-RON2 inh,AmpC inh no detg,SARS PLpro yeast-1,SARS PLpro yeast-2
COc1ccccc1C(=O)Nc1cccc2c1CCCC2,-10%,-20%,-1%,-2%,-11%,?,i
COc1ccccc1[C@@H]1C(c2cccc(C)c2)=NN(c2ccc(Br)cc2)[C@H]1C(=O)N1CCOC1=O,-16%,-5%,·,33%,-10%,4µM*,i
O=C1NCCCC1C(=O)N/N=C/c1ccccc1 (stereo not drawn),i,-5%,0%,-2%,-12%,?,i
CC(=O)NN1C(=O)/C(=C\c2ccc(Br)o2)SC1=S,99%,71%,-3%,3%,-16%,18%,·
CCCOc1ccc(-c2c(C(=O)N/N=C/c3ccc(OC)cc3)nnn2-c2nonc2N)cc1,-23%,-15%,-12%,15%,-32%,4%,·
Cc1cc(Cl)ccc1NC(=O)NC1CCN(S(=O)(=O)c2ccc(F)cc2)CC1,?,-25%,4%,-17%,-26%,?,?
NC(=O)c1ccc(NC(=O)COC(=O)/C=C/c2cn(-c3ccccc3)nc2-c2cccnc2)cc1,-14%,-6%,-2%,-3%,-38%,?,i
Nc1nc(NCc2ccc(Cl)cc2Cl)c2[nH]cnc2n1,-8%,-20%,·,·,·,·,·
COC(=O)Cc1c(C)nc2nc(-c3ccc(Cl)cc3)[nH]n2c1=O,·,2%,-12%,-1%,-8%,?,i
Cc1ccnc2nc(C(=O)OCC(=O)Nc3ccc4c(c3)OCCO4)nn12,0%,-13%,·,-4%,-15%,?,i
COc1ccc(S(=O)(=O)c2cn(C)c3cc(N4CCCCCC4)c(F)cc3c2=O)cc1,?,-29%,12%,·,·,·,·
Cc1nn(C)cc1CNc1nc(C)c(-c2ccn(CC3COc4ccccc4O3)n2)s1 (stereo not drawn),-9%,-10%,·,·,·,·,·
CC(=O)Nc1cc([N+](=O)[O-])ccc1N1CCOCC1,i,1%,-2%,-6%,0%,-2%,·
COC(=O)c1ccccc1NC(=O)COC(=O)c1ccccc1N=Nc1ccc(N(C)C)cc1,-9%,-25%,-16%,?,-35%,-1%,·
Oc1ccc2n[nH]nc2c1,-10%,4%,?,3%,-40%,?,i
CN(C)CCNC(=S)Nc1cccc(Cl)c1,·,·,-7%,-1%,-14%,?,i
CC(=O)CSc1nnc(-c2ccncc2)n1C,·,·,?,1%,-5%,?,i
Fc1ccccc1OCCCCCN1CCCC1,-8%,-4%,-8%,2%[2.32 µM],12%,2.5µM*,i
CCC1CN(CCNC(=O)c2cn3cc(C)ccc3n2)Cc2cc(OC)ccc2O1 (stereo not drawn),-28%,-21%,·,·,·,·,·
CCN1C(=O)c2cccc3c(S(=O)(=O)Nc4ccccc4OC)ccc1c23,-5%,-28%,4%,7%,21%,?,i
CCOc1cc(N2CCCC2)ccc1[N+](=O)[O-],-26%,-12%,-7%,-9%,-3%,?,i
Cc1ccc(CN2CCN(/N=C/c3sccc3C)CC2)c(C)c1,-4%,-8%,-6%,?,-33%,11µM*,i
CCc1nc(Nc2ccc(OC)c(OC)c2)c2nnn(Cc3ccccc3Cl)c2n1,·,?,1%,1%,42%,18µM*,+
CC(=O)c1cccc(NC(=O)CSc2ccc(-c3ccccn3)nn2)c1,?,-24%,-3%,?,-11%,?,+
CC(C)(C)C1=C(C#N)C(c2cccnc2)C(C#N)=C(N)O1 (stereo not drawn),-18%,-10%,-12%,7%,-17%,18µM*,i
SMILES,VACV mCherry inh,VACV Venus inh,AmpC inh detg,AMA1-RON2 inh,AmpC inh no detg,SARS PLpro yeast-1,SARS PLpro yeast-2
O=C(O)CCC(NC(=O)c1ccc(Cl)cc1)C(=O)O (stereo not drawn),i,9%,1%,9%,-13%,0%,·
Cc1ccc(CSc2nnc(SCC(=O)N/N=C/c3c(C)nn(-c4ccccc4)c3C)s2)cc1,-14%,-1%,-8%,-14%,-26%,-4%,·
CC(=O)NC(Cc1ccc(Cl)cc1)C(=O)NCC(N)C(=O)c1ccccc1 (stereo not drawn),-25%,-11%,·,·,·,·,·
CCCOc1cccc(-c2cc(C(=O)N/N=C/c3ccccn3)c3ccccc3n2)c1,?,-7%,?,91%,-8%,4%,·
CCOc1ccc(-c2nnc3ccc(SCC(=O)Nc4nc5ccccc5s4)nn23)cc1,i,-19%,?,-18%,125%,?,i
COc1ccc(C(c2oc(CO)cc(=O)c2O)c2oc(CO)cc(=O)c2O)cc1,-5%,-9%,1%,9%,25%,4.5µM*,+
C#CC[N+](C)(C)CCCCCCCCCC,16µM*,14µM*,-5%,5%,14%,3.2µM*,i
CC(C)CC(=O)NC(=S)N1CCN(c2ccc([N+](=O)[O-])cc2Cl)CC1,·,·,?,70%,-46%,?,i
Cc1nc(C)c(C(=O)N2CCc3c(cnc(C)c3CNC(=O)c3cncs3)C2)s1,-4%,-5%,·,·,·,·,·
NC(C(=O)O)C1CC(Cl)=NO1 (stereo not drawn),·,·,-10%,·,-17%,3%,·
O=C1CC2(CCCC2)CC(=O)N1CCCCNCC1COc2ccccc2O1 (stereo not drawn),-20%,?,·,·,·,·,·
CCNC(=S)NNC(=O)C1CCCCC1,·,·,0%,63%,-22%,4µM*,i
COc1ccccc1-n1cc(C(=O)NCCN2Cc3ccccc3OC(c3ccsc3)C2)cn1 (stereo not drawn),-17%,0%,·,·,·,·,·

# Compound activity from PubChem.
